Measurements: ChEMBL document CHEMBL4513216, “Probing the Open Global Health Chemical Diversity Library for Multistage-Active Starting Points for Next-Generation Antimalarials” (ACS Infect Dis, 2020)
Hit rate of the full screen: of about 65,000 compounds, about 2,100 (3.2%) showed an effect of 50% or more. The median lay at about -52%. The list comes from a sample in which strong results are over-represented; it also holds similar structures and randomly drawn compounds.

system: Plasmodium falciparum; experiment: Screen against P. falciparum Asexual Blood Stage (ABS), at 5uM; format: functional, Dd2; conditions: tested at 5 uM

Row | SMILES | INHIBITION [%]
1 | COc1ncccc1CN1CC[C@H]2O[C@@H](c3nnc(C)o3)CC[C@H]21 | -71.9
2 | c1ccc2c(c1)CCC21CN(CCc2ccncc2)CCO1 (stereo unspecified) | -30.5
3 | CCCc1nc(CNC(C)Cn2cccn2)cs1 (stereo unspecified) | -91.5
4 | Cc1noc(C)c1CN1CC[C@@H]2O[C@H](COCC3CC3)CC[C@@H]21 | -4.95
5 | c1cc(NC2CC3(CCN(Cc4cscn4)C3)C2)ncn1 (stereo unspecified) | -13.3
6 | O=C1[C@@H]2CN(Cc3ccccn3)C[C@H]2CCN1c1cncnc1 | -99.9
7 | CO[C@H]1CN(CC2CC2)[C@@H]2CCCO[C@H]12 | 7.3
8 | Clc1ccccc1CCN1CCN(c2ccc3nncn3n2)CC1 | 74.9
9 | c1ccc(CN2CCO[C@H]3[C@H](OCCN4CCCC4)CC[C@@H]32)nc1 | 30
10 | Cc1cccn2cc(CC(=O)N(CCN(C)C)CC3CCCO3)nc12 (stereo unspecified) | -84.6
11 | CCN1CCN(c2ccc(F)cc2C(C)NCc2ccncc2)CC1 (stereo unspecified) | 72.4
12 | Cc1cc(N2CCC(O)(CN(C)C)C2)c2cc3c(cc2n1)OCO3 (stereo unspecified) | 89.9
13 | Cc1ccnc(CC(C)N(C)Cc2ccc3c(c2)OCCO3)c1 (stereo unspecified) | -56.5
14 | Cc1cc(CN2CC[C@H]3C[C@H](c4nc(C5CC5)cs4)O[C@@H]3C2)no1 | -15.2
15 | CS(=O)(=O)NCC1CCCN(Cc2ccccc2F)C1 (stereo unspecified) | 89.2
16 | O=S(=O)(C1CC1)N1CCOC2(CCCN(Cc3ccccn3)C2)C1 (stereo unspecified) | -97.5
17 | c1cncc(COC[C@@H]2CCC[C@@]23CNCCO3)c1 | 23.4
18 | Cn1cc(CN2CC[C@H]3[C@H]2CC(=O)N3Cc2ccncc2)cn1 | -2.65
19 | CO[C@@H]1CCN(c2ncc(F)cn2)[C@@H]2CN(CC3CC3)C[C@@H]21 | 6.1
20 | CCc1noc(C(C)N2CCN(CC)CC2)n1 (stereo unspecified) | -70
21 | Cc1ccc(O[C@@H]2C[C@H]3CN(C(=O)Cc4ccccn4)CCN3C2)cc1 | -77.2
